Key:
Test in all cases: DAPPL (digital affinity profiling via proximity ligation, sequencing); 10 mM Tris-HCl pH 7.5, 50 mM NaCl, 1 mM DTT, 4% glycerol, room temperature, 30 min; GST-TFs on glutathione beads, 16-mer random dsDNA library, 0.1% formaldehyde crosslink after washing; high values mean tight binding
Settings in all cases: protein: recombinant; tags: N-terminal GST; dsDNA, one strand shown
GABPA = target: T1, GABPA (Homo sapiens, UniProt Q06546 1-454)
T1 sequence: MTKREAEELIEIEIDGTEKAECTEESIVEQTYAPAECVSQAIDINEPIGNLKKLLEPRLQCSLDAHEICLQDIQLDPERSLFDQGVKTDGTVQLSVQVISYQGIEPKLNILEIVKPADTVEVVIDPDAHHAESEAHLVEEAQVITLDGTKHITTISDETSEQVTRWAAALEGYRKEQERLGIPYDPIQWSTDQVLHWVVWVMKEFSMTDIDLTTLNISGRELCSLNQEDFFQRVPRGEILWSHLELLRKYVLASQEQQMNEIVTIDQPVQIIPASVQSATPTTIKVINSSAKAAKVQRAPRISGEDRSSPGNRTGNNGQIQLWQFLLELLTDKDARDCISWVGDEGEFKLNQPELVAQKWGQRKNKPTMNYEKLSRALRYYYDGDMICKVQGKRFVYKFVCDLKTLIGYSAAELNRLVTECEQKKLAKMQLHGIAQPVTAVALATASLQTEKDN
Procedure, shortened: (§1)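 GST fusions of human transcription factors were expressed in yeast and captured with glutathione beads. Once given DNA barcodes and pooled alongside a tag-only sample, they were incubated for 30 min at room temperature with 200 nmole of a random double-stranded 16-mer DNA library in Tris/NaCl/DTT/glycerol buffer, then washed, crosslinked (0.1% formaldehyde), proximity-ligated, PCR-amplified and sequenced on an Illumina NextSeq500. The binding signal of each hexamer is its read frequency for a factor divided by its frequency for the tag-only sample.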

ERG = target: T2, ERG (Homo sapiens, UniProt P11308 1-479)
T2 sequence: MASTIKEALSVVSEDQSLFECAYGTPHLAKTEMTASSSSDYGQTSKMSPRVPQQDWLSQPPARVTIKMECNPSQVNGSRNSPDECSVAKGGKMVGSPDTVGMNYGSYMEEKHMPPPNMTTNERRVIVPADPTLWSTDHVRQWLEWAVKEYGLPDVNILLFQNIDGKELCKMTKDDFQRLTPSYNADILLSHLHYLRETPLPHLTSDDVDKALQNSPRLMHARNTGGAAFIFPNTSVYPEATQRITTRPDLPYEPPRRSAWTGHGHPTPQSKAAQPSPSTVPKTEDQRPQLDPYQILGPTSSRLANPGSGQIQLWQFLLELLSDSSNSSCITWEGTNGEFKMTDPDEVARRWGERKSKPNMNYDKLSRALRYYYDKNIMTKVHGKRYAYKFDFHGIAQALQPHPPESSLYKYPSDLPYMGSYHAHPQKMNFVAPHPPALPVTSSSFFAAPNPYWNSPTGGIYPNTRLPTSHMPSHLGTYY
Procedure, shortened: as §1

ELF1 = ELF1 (Homo sapiens, UniProt P32519 1-619)
Procedure, shortened: as §1

ETV5 = ETV5 (Homo sapiens, UniProt P41161 1-510)
Procedure, shortened: as §1

SPIC = target: T3, SPIC (Homo sapiens, UniProt Q8N5J4 1-248)
T3 sequence: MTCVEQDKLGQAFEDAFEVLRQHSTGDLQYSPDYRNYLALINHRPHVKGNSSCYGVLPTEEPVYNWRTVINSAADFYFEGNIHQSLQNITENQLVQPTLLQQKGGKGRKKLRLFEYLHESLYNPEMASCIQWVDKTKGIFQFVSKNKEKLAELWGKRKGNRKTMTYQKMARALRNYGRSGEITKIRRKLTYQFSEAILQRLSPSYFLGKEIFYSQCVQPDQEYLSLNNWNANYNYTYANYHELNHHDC
Procedure, shortened: as §1

ELF4 = ELF4 (Homo sapiens, UniProt Q99607 1-663)
Procedure, shortened: as §1

ELK4 = target: T4, ELK4 (Homo sapiens, UniProt P28324-2 1-405)
T4 sequence: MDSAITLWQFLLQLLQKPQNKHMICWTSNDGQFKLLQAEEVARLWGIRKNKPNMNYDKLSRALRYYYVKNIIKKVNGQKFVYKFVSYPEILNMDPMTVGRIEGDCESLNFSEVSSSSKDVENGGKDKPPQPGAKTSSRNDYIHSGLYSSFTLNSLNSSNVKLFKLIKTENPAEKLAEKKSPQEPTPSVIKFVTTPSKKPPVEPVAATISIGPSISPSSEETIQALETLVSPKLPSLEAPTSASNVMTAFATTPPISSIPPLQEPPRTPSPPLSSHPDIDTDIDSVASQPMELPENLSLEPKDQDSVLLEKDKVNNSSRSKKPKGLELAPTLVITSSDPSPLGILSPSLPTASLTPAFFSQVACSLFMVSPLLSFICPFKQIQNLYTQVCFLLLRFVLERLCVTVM
Procedure, shortened: as §1

EHF = target: T5, EHF (Homo sapiens, UniProt Q9NZC4 1-300)
T5 sequence: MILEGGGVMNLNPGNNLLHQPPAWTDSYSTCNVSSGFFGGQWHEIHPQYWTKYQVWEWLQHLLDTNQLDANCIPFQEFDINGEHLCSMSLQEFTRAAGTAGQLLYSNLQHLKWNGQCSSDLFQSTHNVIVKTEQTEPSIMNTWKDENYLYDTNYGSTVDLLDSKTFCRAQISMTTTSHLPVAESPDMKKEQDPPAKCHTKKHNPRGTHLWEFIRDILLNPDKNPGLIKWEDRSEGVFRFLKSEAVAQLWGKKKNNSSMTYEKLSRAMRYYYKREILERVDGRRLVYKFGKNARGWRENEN
Procedure, shortened: as §1

ELK3 = target: T6, ELK3 (Homo sapiens, UniProt P41970 1-407)
T6 sequence: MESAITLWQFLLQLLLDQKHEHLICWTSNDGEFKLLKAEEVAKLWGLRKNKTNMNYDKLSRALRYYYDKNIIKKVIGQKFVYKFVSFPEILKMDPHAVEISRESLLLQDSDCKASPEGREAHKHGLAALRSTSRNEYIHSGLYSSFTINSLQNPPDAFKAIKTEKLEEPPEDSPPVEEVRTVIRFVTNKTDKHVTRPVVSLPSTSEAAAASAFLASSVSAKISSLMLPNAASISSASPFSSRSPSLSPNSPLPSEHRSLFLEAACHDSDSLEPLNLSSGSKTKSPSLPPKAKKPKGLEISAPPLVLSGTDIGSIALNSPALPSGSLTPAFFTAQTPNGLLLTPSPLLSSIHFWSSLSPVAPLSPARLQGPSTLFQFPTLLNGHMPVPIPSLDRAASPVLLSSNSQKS
Procedure, shortened: as §1

ELF3 = target: T7, ELF3 (Homo sapiens, UniProt P78545 1-371)
T7 sequence: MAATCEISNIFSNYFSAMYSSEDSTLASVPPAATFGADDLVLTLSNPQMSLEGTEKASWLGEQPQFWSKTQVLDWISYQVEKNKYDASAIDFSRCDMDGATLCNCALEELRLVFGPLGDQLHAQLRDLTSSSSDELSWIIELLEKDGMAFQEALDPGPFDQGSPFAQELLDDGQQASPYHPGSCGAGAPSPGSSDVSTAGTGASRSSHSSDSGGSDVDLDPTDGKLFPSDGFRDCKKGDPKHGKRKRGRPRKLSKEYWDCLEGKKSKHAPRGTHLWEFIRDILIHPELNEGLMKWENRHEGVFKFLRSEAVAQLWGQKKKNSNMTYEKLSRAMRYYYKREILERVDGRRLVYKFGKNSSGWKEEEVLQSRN
Procedure, shortened: as §1

ETV1 = ETV1 (Homo sapiens, UniProt P50549 1-477)
Procedure, shortened: as §1

ERF = target: T8, ERF (Homo sapiens, UniProt P50548 1-548)
T8 sequence: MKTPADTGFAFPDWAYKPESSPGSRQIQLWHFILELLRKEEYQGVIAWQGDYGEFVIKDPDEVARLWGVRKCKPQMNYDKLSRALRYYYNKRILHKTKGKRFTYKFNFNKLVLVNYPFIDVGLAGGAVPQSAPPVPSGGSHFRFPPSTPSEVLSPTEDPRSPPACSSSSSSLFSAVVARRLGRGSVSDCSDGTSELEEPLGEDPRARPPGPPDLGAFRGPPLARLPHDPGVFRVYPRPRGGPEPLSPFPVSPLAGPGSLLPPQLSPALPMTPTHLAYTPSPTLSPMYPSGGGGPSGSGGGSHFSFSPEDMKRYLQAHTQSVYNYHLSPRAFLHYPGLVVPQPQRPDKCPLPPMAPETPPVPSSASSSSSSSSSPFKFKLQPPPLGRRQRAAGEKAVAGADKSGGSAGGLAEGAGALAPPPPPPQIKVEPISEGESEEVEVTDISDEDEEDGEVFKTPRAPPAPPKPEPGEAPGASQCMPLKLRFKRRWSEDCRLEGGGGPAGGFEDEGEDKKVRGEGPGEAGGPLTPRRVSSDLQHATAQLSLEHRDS
Procedure, shortened: as §1

ETS2 = target: T9, ETS2 (Homo sapiens, UniProt P15036 1-469)
T9 sequence: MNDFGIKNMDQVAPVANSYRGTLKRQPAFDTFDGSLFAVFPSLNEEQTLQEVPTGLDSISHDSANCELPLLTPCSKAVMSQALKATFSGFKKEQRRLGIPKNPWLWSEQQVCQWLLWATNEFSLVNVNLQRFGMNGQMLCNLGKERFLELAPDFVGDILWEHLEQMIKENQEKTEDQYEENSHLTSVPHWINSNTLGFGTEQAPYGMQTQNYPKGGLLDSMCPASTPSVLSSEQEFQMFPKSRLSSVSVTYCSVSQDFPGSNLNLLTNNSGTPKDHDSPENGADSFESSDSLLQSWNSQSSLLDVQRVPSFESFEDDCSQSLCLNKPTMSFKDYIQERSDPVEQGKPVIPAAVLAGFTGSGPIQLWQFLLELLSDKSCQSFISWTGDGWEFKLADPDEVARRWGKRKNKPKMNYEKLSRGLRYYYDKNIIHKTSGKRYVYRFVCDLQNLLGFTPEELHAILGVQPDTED
Procedure, shortened: as §1

ETV3 = target: T10, ETV3 (Homo sapiens, UniProt P41162-2 1-143)
T10 sequence: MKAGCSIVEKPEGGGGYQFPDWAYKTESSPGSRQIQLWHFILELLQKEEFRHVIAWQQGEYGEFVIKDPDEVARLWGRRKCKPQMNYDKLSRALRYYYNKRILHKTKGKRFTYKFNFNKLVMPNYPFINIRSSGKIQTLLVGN
Procedure, shortened: as §1

ETV6 = ETV6 (Homo sapiens, UniProt P41212 1-452)
Procedure, shortened: as §1

Sequence of ETV5 (P41161 whole entry): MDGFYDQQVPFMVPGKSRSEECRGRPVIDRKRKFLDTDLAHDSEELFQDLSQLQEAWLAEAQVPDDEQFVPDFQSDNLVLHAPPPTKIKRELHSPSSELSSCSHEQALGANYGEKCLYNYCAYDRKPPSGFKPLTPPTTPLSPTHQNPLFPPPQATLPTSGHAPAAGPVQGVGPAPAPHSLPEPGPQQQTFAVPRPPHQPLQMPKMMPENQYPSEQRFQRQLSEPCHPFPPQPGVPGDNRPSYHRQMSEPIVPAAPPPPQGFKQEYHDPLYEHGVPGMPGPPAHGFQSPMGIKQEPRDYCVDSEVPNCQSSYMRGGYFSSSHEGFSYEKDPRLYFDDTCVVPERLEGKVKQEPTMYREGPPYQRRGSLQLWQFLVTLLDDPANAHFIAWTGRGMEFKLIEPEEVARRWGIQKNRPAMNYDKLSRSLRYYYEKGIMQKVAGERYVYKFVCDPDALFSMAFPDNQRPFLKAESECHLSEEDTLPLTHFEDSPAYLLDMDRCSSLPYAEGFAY
Sequence of ETV1 (P50549 whole entry): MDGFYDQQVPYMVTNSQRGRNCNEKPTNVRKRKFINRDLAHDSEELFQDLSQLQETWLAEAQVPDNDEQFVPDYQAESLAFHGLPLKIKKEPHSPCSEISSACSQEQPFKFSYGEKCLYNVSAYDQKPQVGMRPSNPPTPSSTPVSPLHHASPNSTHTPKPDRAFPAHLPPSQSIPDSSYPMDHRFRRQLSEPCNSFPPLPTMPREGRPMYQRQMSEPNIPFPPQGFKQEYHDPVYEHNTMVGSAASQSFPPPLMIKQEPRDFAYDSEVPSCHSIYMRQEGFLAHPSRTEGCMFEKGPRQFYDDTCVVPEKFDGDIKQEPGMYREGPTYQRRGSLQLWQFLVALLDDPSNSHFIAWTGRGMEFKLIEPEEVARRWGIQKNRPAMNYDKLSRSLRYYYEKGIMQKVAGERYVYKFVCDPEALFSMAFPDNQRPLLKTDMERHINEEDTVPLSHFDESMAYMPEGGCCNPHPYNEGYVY
Sequence of ETV6 (P41212 whole entry): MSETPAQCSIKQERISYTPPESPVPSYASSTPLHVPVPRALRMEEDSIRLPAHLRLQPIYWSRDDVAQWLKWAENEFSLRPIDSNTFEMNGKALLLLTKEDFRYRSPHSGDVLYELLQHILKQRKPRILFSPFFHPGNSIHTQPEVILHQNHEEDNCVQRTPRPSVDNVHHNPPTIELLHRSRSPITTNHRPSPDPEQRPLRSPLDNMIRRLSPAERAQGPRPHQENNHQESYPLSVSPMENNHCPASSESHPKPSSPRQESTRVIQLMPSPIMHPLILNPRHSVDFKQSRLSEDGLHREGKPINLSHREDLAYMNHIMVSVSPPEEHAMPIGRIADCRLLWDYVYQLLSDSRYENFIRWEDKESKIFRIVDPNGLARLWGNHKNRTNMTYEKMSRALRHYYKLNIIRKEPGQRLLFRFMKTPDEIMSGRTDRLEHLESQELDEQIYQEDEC
Sequence of ELF1 (P32519 whole entry): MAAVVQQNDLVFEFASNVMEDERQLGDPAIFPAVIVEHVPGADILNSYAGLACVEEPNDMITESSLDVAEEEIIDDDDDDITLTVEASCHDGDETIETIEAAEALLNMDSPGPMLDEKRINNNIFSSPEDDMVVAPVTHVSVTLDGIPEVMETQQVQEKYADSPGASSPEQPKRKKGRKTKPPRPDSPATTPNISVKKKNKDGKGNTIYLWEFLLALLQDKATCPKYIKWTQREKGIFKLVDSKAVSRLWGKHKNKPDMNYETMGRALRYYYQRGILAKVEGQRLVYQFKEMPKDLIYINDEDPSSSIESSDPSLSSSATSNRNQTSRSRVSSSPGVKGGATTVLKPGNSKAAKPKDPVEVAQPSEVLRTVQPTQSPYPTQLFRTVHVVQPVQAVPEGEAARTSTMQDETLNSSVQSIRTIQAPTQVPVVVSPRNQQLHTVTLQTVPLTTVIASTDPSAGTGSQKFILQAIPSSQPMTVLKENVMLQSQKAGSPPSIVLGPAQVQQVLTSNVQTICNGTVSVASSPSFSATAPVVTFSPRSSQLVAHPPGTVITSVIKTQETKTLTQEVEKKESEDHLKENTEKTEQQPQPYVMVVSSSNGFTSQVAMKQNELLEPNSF
Sequence of ELF4 (Q99607 whole entry): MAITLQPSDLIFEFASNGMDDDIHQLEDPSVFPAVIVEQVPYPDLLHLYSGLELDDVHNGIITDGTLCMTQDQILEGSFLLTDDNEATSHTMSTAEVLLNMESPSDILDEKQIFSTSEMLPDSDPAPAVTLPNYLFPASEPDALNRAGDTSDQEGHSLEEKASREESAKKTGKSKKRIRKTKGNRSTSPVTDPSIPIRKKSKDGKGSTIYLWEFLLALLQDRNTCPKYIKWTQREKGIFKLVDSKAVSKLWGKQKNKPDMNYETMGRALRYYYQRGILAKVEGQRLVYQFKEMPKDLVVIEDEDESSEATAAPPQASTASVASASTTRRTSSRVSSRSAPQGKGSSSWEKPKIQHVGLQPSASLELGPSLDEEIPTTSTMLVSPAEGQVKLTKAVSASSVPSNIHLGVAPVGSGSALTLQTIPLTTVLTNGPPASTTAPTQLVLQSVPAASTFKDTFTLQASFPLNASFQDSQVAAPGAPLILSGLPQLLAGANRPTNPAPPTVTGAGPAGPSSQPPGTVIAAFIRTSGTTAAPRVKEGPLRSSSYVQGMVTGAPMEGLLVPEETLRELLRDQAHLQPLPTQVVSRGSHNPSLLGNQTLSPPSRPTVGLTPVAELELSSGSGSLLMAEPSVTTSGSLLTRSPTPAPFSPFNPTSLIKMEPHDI

| Sequence | binding signal (GABPA) | binding signal (ERG) | binding signal (ELF1) | binding signal (ETV5) | binding signal (SPIC) | binding signal (ELF4) | binding signal (ELK4) | binding signal (EHF) | binding signal (ELK3) | binding signal (ELF3) | binding signal (ETV1) | binding signal (ERF) | binding signal (ETS2) | binding signal (ETV3) | binding signal (ETV6) |
| --- | --- | --- | --- | --- | --- | --- | --- | --- | --- | --- | --- | --- | --- | --- | --- |
| ACGCTC | 1.05 fold enrichment (6-mer frequency, TF over GST control) | 1.01 fold enrichment (6-mer frequency, TF over GST control) | 1.07 fold enrichment (6-mer frequency, TF over GST control) | 1.01 fold enrichment (6-mer frequency, TF over GST control) | 1 fold enrichment (6-mer frequency, TF over GST control) | 1.08 fold enrichment (6-mer frequency, TF over GST control) | 1.01 fold enrichment (6-mer frequency, TF over GST control) | – | – | – | – | – | – | – | – |
| AGTAAA | 1.02 fold enrichment (6-mer frequency, TF over GST control) | – | – | 1.05 fold enrichment (6-mer frequency, TF over GST control) | – | – | – | 1.03 fold enrichment (6-mer frequency, TF over GST control) | 1.06 fold enrichment (6-mer frequency, TF over GST control) | 1.08 fold enrichment (6-mer frequency, TF over GST control) | 1.04 fold enrichment (6-mer frequency, TF over GST control) | 1.01 fold enrichment (6-mer frequency, TF over GST control) | 1.02 fold enrichment (6-mer frequency, TF over GST control) | 1.03 fold enrichment (6-mer frequency, TF over GST control) | 1.11 fold enrichment (6-mer frequency, TF over GST control) |

Reference: PMC7862700, “An all-to-all approach to the identification of sequence-specific readers for epigenetic DNA modifications on cytosine”
